{"source": "PubChem BioAssay (NCI)", "note": "Compounds without any hit were thinned out: in the full panel of roughly 83,000, 20% have a hit.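 96-well plates, one dose, 48 hours. Percent growth reported; active if below 10.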 Unmarked numbers belong to inactive results. The source made the active and inactive calls."}
{"system": "HL-60(TB) leukemia", "test": "NCI-60 one-dose screen, 48 h (100 = growth as untreated, 0 = no growth, -100 = all killed)", "conditions": "10 µM unless noted"}
{"smiles": "COc1ccc(Nc2cnc3cc(NS(=O)(=O)c4ccc(C)cc4)ccc3n2)cc1", "growth": "70%"}
{"smiles": "CCOc1cc(/C=C/C(=O)CC(=O)/C=C/c2ccc(OC(=O)CNc3nc4ccc(OC)cc4s3)c(OCC)c2)ccc1OC(=O)CNc1nc2ccc(OC)cc2s1", "growth": "21.5%"}
{"smiles": "CN1CCN(c2ccc(NC(=O)c3cncnc3Nc3ccc(OCc4cccc(F)c4)c(Cl)c3)cc2)CC1", "growth": "66.9%"}
{"smiles": "CN1CC[C@H](c2c(O)cc(O)c3c(=O)cc(-c4ccccc4Cl)oc23)[C@H](O)C1", "growth": "-23.1% (active)"}
{"smiles": "CCOC(=O)Nc1cc(-c2ccc(C)c(NS(C)(=O)=O)c2)nn2c(C)nnc12", "growth": "10.8%"}
{"smiles": "CCOC(=O)C(CCCCC(NC(C)=O)(C(=O)OCC)C(=O)OCC)(NC(C)=O)C(=O)OCC", "growth": "104%"}
{"smiles": "C/C=C1\\SC(=S)NC1=O", "growth": "110%"}
{"smiles": "COc1ccc(NC(=O)CSc2nc(C)c(C(C)=O)n2-c2ccc([N+](=O)[O-])cc2)cc1", "growth": "121%"}
{"smiles": "O=C1Nc2ccccc2/C1=C\\c1cccc(/C=C2/C(=O)Nc3ccccc32)n1", "growth": "-48.6% (active)"}
{"smiles": "C=C(CN1CC=CCC1)[C@@H]1CC[C@]2(C(=O)OC)CC[C@]3(C)[C@H](CC[C@@H]4[C@@]5(C)CC[C@H](OC(C)=O)C(C)(C)[C@@H]5CC[C@]43C)[C@@H]12", "growth": "49.6%"}
{"smiles": "COC(=O)CCC1=C(C)C(C)=N/C1=C\\c1[nH]c(-c2ccc[nH]2)cc1OC", "growth": "-21.8% (active)"}
{"smiles": "Cc1cccc(Cc2cnc(NC(=O)CCc3ccc(C)o3)s2)c1", "growth": "-41.5% (active)"}
